From PubChem BioAssay come the findings set out here.

Results with a measured potency or affinity are listed apart. Results filed as inconclusive are left out. A number with no mark means an inactive call. Active and inactive are the calls of the source.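 How the source made its calls, unless noted: active means signal drop whose fitted half-maximal concentration is at most twice the top valid dose, in every test run; inconclusive means mixed calls across runs, poor fit, or flat 30 to 70% inhibition; inactive means wrong direction, flat within 30%, or potency beyond limit.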

The nature of the first experiment: RMG-1 ovarian cancer cell viability loss – cherry-pick, dose response (AID 687029).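 Further: cells exposed to compound for 96 hours.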 The settings on record: RMG-1 viability, CellTiterGlo ATP luminescence, 96 h; series mostly up to 35 µM.
With `CCCCCC(=O)N/N=C(\C)c1ccc(N2CCCCC2)cc1`, the outcome was inactive.

Turning to `CN(C(=O)COC(=O)C1CCN(S(=O)(=O)c2c(Cl)cccc2Cl)CC1)C1CCS(=O)(=O)C1` (centres undefined), the result was inactive.

Consider `O=[N+]([O-])c1cc(-c2nnc(-c3ccccc3)o2)ccc1Oc1ccc(Cl)cc1`, for which the compound was called inactive.

For the compound `CC(=O)C1=C(O)C(=O)N(CCc2ccccc2)C1c1ccccc1[N+](=O)[O-]` (centres undefined), the outcome was inactive.

Turning to `CN1CCN(C(=S)Nc2ccc(Cl)c(Cl)c2)CC1`, the compound was called inactive.

On to `OCC1CCCN(C(=S)Nc2ccc(OC(F)F)cc2)C1` (centres undefined), for which the result was inactive.

Turning to `Cc1ccc(NC(=O)c2c([N+](=O)[O-])c(C(C)(C)C)nn2C)c(C)c1`, the compound was called inactive.

In the case of `CCCNC(=O)COC(=O)/C=C/c1ccco1`, the outcome was inactive.

In the case of `COc1ccc(NC(=O)C[C@H]2C(=O)N(c3ccc(OC)cc3)C[C@@H]2C)cc1`, the compound was called inactive.

On to `C[C@@H]1CN([C@@H](C)CO)C(=O)CCCn2nncc2CO[C@H]1CN(C)S(=O)(=O)c1ccc(Cl)cc1`, for which the compound was classed as inactive.

As for `Cc1cc(C)c2c(c1)/C(=N/NC(=O)c1cc(C)oc1C)CCC2`, the result was inactive.

For `Cc1ccc2nc(-c3ccc(NC(=S)NC4CC(C)(C)NC(C)(C)C4)cc3)sc2c1`, the result was inactive.

As for `COc1ccc(C(C)NC(=O)c2ccc(Br)cc2)cc1OC` (centres undefined), the compound was called inactive.

Turning to `Cc1ccc(-c2ccc([C@@H]3[C@H](CO)N4CCCCN(C(=O)Nc5cccc(F)c5)C[C@@H]34)cc2)cc1`, the call was inactive.

Turning to `O=C(NCC1CCCO1)C(=O)NCC(c1ccco1)N1CCN(c2ccccc2)CC1` (centres undefined), the call was inactive.

As for `COc1ccc(C(=O)NC(=S)NNC(=O)COc2ccccc2)cc1`, the result was inactive.

With `Cc1cnc(NC(=O)CSc2nnc(C)n2N)s1`, the call was inactive.

`CCN1CCN(c2nc(-c3cccs3)nc3ccccc23)CC1`: the activity change, negative = inhibition was 16.7% [at 8 µM].

On to `Cc1ccc(/C=C/C(=O)N2CCN(c3cccc(C(F)(F)F)c3)CC2)cc1`, for which the call was inactive.

Regarding `CN(C)CC#Cc1ccc([C@@H]2[C@H](CO)N3CCCCN(C(=O)Nc4ccc(F)cc4)C[C@@H]23)cc1`, the compound was classed as inactive.

With `O=C(Cc1nnc(NC(=O)c2ccccc2)s1)N/N=C/c1ccco1`, the compound was called inactive.

In the case of `COc1ccc(C)cc1NC(=O)C1CCCN(S(=O)(=O)c2cccc3nonc23)C1` (centres undefined), the compound was classed as inactive.

Regarding `CC(C)(C)OC(=O)[C@H](Cc1ccccc1)NC(=O)c1nc[nH]c1C(=O)N[C@@H](Cc1ccccc1)C(=O)OC(C)(C)C`, the result was inactive.

`C[C@H](CO)N1C[C@H](C)[C@@H](CN(C)C(=O)Nc2ccnc(N3CCOCC3)c2)OCc2cnnn2CCCC1=O`: the result was inactive.

Take `CCCCCCCCNC(=O)c1cnccn1`: the compound was called inactive.

For the compound `Cc1nnc(N/N=C/c2cccc(C(F)(F)F)c2)n1N`, the call was inactive.

On to `O=C(NCc1ccc(F)cc1)C1(c2cccs2)CCOCC1`, for which the call was inactive.

With `Cn1ccnc1SCc1nc2c(cnn2-c2ccccc2)c(=O)[nH]1`, the compound was called inactive.

`O=C(NNC(=O)c1cccc2ccccc12)c1cccc(F)c1`: the compound was called inactive.

For `O=C(/C=C/c1ccc(Cl)cc1Cl)N1CCN(c2ccccc2[N+](=O)[O-])CC1`, the outcome was inactive.

As to `COc1ccc(C(=O)N/N=C/c2ccc(OC(=O)c3cccs3)cc2)cc1`, the compound was called inactive.

On to `O=C(Cc1cccs1)N/N=C/C=C/c1ccccc1`, for which the compound was classed as inactive.

For the compound `CO[C@@H]1CN(C)C(=O)c2cc(NC(=O)c3nc4ccccc4s3)ccc2OC[C@H](C)NC[C@H]1C`, the result was inactive.

With `Nn1cnnc1N/N=C\c1ccc(-c2ccccc2[N+](=O)[O-])o1`, the call was inactive.

Take `Nc1ccc2c(c1)CC(=O)c1ccccc1S2`: the compound was called inactive.

In the case of `COc1ccc2c(c1)OC/C(=C/c1cccs1)C2=O`, the result was inactive.

In the case of `Cc1cc([N+](=O)[O-])nn1CCCC(=O)Nc1sc2c(c1C(N)=O)CCC(C)C2` (centres undefined), the outcome was inactive.

In the case of `O=C(Cn1cc(C(F)(F)F)ccc1=O)Nc1ccc2c(c1)OCO2`, the result was inactive.

With `Cc1ccc(-c2nc(C)sc2CC(=O)OCC(=O)Nc2cccc([N+](=O)[O-])c2)cc1`, the outcome was inactive.

The next experiment can be described thus: CMV-driven luciferase expression suppression in HEK293 – cell-based, luminescence, dry powder, counter-screen for Pax8 inhibitor project, dose response (AID 743020;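 active means signal-lowering compounds whose fitted half-maximal concentration is at or below twice the top tested dose in every run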;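 further: HEK293 cells stably expressing the CMV luciferase reporter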). Conditions: HEK293 CMV-luciferase reporter, SteadyGlo luminescence, 24 h; series mostly up to 35 µM.
`CN(C(=O)COC(=O)C1CCN(S(=O)(=O)c2c(Cl)cccc2Cl)CC1)C1CCS(=O)(=O)C1` (centres undefined): the outcome was inactive.

Turning to `CN1CCN(C(=S)Nc2ccc(Cl)c(Cl)c2)CC1`, the compound was classed as inactive.

`COc1ccc(NC(=O)C[C@H]2C(=O)N(c3ccc(OC)cc3)C[C@@H]2C)cc1`: the compound was called inactive.

As to `Oc1ccc(F)c2cccnc12`, the call was inactive.

Take `COc1ccc(C(C)NC(=O)c2ccc(Br)cc2)cc1OC` (centres undefined): the call was inactive.

Take `Cc1ccc(-c2ccc([C@@H]3[C@H](CO)N4CCCCN(C(=O)Nc5cccc(F)c5)C[C@@H]34)cc2)cc1`: the compound was called inactive.

As for `O=C(NCC1CCCO1)C(=O)NCC(c1ccco1)N1CCN(c2ccccc2)CC1` (centres undefined), the call was inactive.

Regarding `Cc1cnc(NC(=O)CSc2nnc(C)n2N)s1`, the compound was classed as inactive.

Turning to `CN(C)CC#Cc1ccc([C@@H]2[C@H](CO)N3CCCCN(C(=O)Nc4ccc(F)cc4)C[C@@H]23)cc1`, the call was inactive.

Take `O=C(Cc1nnc(NC(=O)c2ccccc2)s1)N/N=C/c1ccco1`: the compound was classed as inactive.

Turning to `COc1ccc(C)cc1NC(=O)C1CCCN(S(=O)(=O)c2cccc3nonc23)C1` (centres undefined), the outcome was inactive.

On to `C[C@H](CO)N1C[C@H](C)[C@@H](CN(C)C(=O)Nc2ccnc(N3CCOCC3)c2)OCc2cnnn2CCCC1=O`, for which the outcome was inactive.

For the compound `CCCCCCCCNC(=O)c1cnccn1`, the compound was called inactive.

In the case of `O=C(NNC(=O)c1cccc2ccccc12)c1cccc(F)c1`, the outcome was inactive.

Consider `O=C(/C=C/c1ccc(Cl)cc1Cl)N1CCN(c2ccccc2[N+](=O)[O-])CC1`, for which the compound was called inactive.

As for `O=C(Cc1cccs1)N/N=C/C=C/c1ccccc1`, the result was inactive.

`CO[C@@H]1CN(C)C(=O)c2cc(NC(=O)c3nc4ccccc4s3)ccc2OC[C@H](C)NC[C@H]1C`: the compound was called inactive.

For the compound `Nn1cnnc1N/N=C\c1ccc(-c2ccccc2[N+](=O)[O-])o1`, the outcome was inactive.

On to `Nc1ccc2c(c1)CC(=O)c1ccccc1S2`, for which the call was inactive.

In the case of `O=C(Cn1cc(C(F)(F)F)ccc1=O)Nc1ccc2c(c1)OCO2`, the result was inactive.
